Values joined by “and” are separate entries in the source; they are usually repeats but may differ in a detail not shown here. Equal entries are not always repeated. Where a structure was tested more than once in an assay, its records may differ in their call. Active and inactive are the calls of the source. The calls were made as follows: active = hit-call score of the fitted dose curve at least 0.9, where 1 is the maximum; inactive = score below 0.9.
read-out: Eotaxin 3, CCL26 (gene 10344); experiment: BSK_BF4T_Eotaxin3: BioMAP Diversity Plus: BF4T Assay for Eotaxin 3 Biomarker Activity (AID 2284258); settings: primary human bronchial epithelial cells with fibroblasts
Summary of the method: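 Co-culture of human bronchial epithelial cells and dermal fibroblasts, exposed to chemicals for 24 h versus DMSO. Eotaxin-3 quantified by ELISA; cytotoxicity checked in parallel cultures by sulforhodamine B total-protein staining.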

Row | Compound | outcome | AC50
1 | CC(C)(C)C(=O)CC(=O)C(F)(F)C(F)(F)C(F)(F)F | inactive | –
2 | O=C(O)C(F)(F)C(F)(F)OC(F)(F)F | inactive | –
3 | OCC(F)(F)C(F)(F)C(F)(F)C(F)(F)C(F)(F)C(F)(F)F | inactive | –
4 | FC(F)(F)C(F)(F)C(F)(F)C(F)(F)C(F)(F)C(F)(F)C(F)(F)Br | inactive | –
5 | C=C(C)C(=O)OCC(F)(F)C(F)(F)C(F)(F)F | inactive | –
6 | OCC(F)(F)C(F)(F)C(F)(F)C(F)(F)C(F)(F)C(F)F | inactive | –
7 | C=CC(F)(F)C(F)(F)C(F)(F)C(F)(F)C(F)(F)C(F)(F)C(F)(F)C(F)(F)F | inactive | –
8 | Cc1ccc(S(=O)(=O)OCC(F)(F)C(F)(F)C(F)(F)C(F)(F)C(F)(F)C(F)F)cc1 | inactive | –
9 | N=C(N)C(F)(F)C(F)(F)C(F)(F)C(F)(F)C(F)(F)C(F)(F)C(F)(F)F | inactive | 38.9 µM (active)
10 | CCO[Si](CCC(F)(F)C(F)(F)C(F)(F)C(F)(F)C(F)(F)C(F)(F)F)(OCC)OCC | inactive | –
11 | FC(F)(F)C(F)(F)CNCC(F)(F)C(F)(F)F | inactive | –
12 | C=CC(=O)OCC(F)(F)C(F)(F)C(F)(F)C(F)(F)COC(=O)C=C | – | 21.9 µM (active) and 30 µM (active)
13 | FC(F)(F)C(F)(F)C(F)(F)C(F)(F)C(F)(F)C(F)(F)CC1CO1 (centres undefined) | inactive | –
14 | OCCCC(F)(F)C(F)(F)C(F)(F)F | inactive | –
15 | O=C(Cl)C(F)(F)C(F)(F)C(F)(F)C(F)(F)C(F)(F)C(F)(F)C(F)(F)C(F)(F)F | – | 41.7 µM (active) and 39.5 µM (active) and 45.8 µM (active)
16 | O=C(O)C(F)(F)C(F)(F)C(F)(F)C(F)(F)C(F)(F)C(F)(F)C(F)(F)C(F)(F)Cl | – | 8.26 µM (active) and 1.05 µM (active)
17 | FC(F)(F)C(F)(F)C(F)(F)C(F)(F)C(F)(F)CCI | inactive | 38.6 µM (active)

Row | Compound | outcome | AC50
18 | O=C(O)C(F)(F)C(F)(F)C(F)(F)C(F)(F)C(F)(F)C(F)(F)C(F)(F)C(F)(F)C(F)(F)C(F)F | inactive | 5.95 µM (active)
19 | O=P(O)(O)OCCC(F)(F)C(F)(F)C(F)(F)C(F)(F)C(F)(F)C(F)(F)F | inactive | –
20 | FC(F)(Br)C(F)(F)C(F)(F)C(F)(F)C(F)(F)C(F)(F)Br | inactive | –
21 | OCC(F)(F)C(F)(F)C(F)(F)F | inactive | –
22 | O=C(O)C(F)(F)C(F)(F)C(F)(F)C(F)(F)C(F)(F)C(F)(F)C(F)(F)C(F)(F)C(F)(F)C(F)(F)C(F)(F)C(F)(F)F | inactive | –
23 | O=S(=O)(OCC(F)F)C(F)(F)F | inactive | –
24 | FC(F)(F)C(F)(F)C(F)(F)CI | inactive | –
25 | FC(F)(I)C(F)(F)C(F)(F)C(F)(F)I | inactive | 57.1 µM (active) and 50.6 µM (active)
26 | FC(F)(F)C(F)(F)C(F)(F)C(F)(F)C(F)(F)C(F)(F)C(F)(F)I | inactive | –
27 | OCCCC(F)(F)C(F)(F)C(F)(F)C(F)(F)C(F)(F)C(F)(F)C(F)(F)F | inactive | 52.3 µM (active)
28 | COC(=O)CCC(F)(F)C(F)(F)C(F)(F)C(F)(F)F | inactive | –
29 | OCC(F)(F)C(F)(F)C(F)(F)C(F)F | inactive | –
30 | FC1CC(F)(F)C(F)(F)C1(F)F (centres undefined) | inactive | –
31 | O=C(O)C(F)(F)C(F)(F)C(F)(F)C(F)(F)F | inactive | –
32 | O=S(=O)(O)C(F)(F)C(F)(F)C(F)(F)C(F)(F)C(F)(F)C(F)(F)C(F)(F)F | inactive | –
33 | O=C(CC(=O)C(F)(F)C(F)(F)F)C(F)(F)F | inactive | –

read-out: Monocyte Chemoattractant Protein-1 (MCP1), CCL2 (gene 6347); experiment: BSK_BF4T_MCP1: BioMAP Diversity Plus: BF4T Assay for Monocyte Chemoattractant Protein-1 (MCP1) Biomarker Activity (AID 2284259); settings: primary human bronchial epithelial cells with fibroblasts
Summary of the method: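 Co-culture of bronchial epithelial cells and dermal fibroblasts dosed with chemical; MCP-1 measured by ELISA 24 h later. Activity fitted in positive direction versus DMSO; cytotoxicity checked by SRB staining in parallel cultures.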

Row | Compound | AC50 | outcome
34 | CC(C)(C)C(=O)CC(=O)C(F)(F)C(F)(F)C(F)(F)F | 49.9 µM (active) | inactive
35 | O=C(O)C(F)(F)C(F)(F)OC(F)(F)F | – | inactive
36 | OCC(F)(F)C(F)(F)C(F)(F)C(F)(F)C(F)(F)C(F)(F)F | – | inactive
37 | FC(F)(F)C(F)(F)C(F)(F)C(F)(F)C(F)(F)C(F)(F)C(F)(F)Br | – | inactive
38 | C=C(C)C(=O)OCC(F)(F)C(F)(F)C(F)(F)F | – | inactive
39 | OCC(F)(F)C(F)(F)C(F)(F)C(F)(F)C(F)(F)C(F)F | – | inactive
40 | C=CC(F)(F)C(F)(F)C(F)(F)C(F)(F)C(F)(F)C(F)(F)C(F)(F)C(F)(F)F | – | inactive
41 | Cc1ccc(S(=O)(=O)OCC(F)(F)C(F)(F)C(F)(F)C(F)(F)C(F)(F)C(F)F)cc1 | 7.88 µM (active) | inactive
42 | N=C(N)C(F)(F)C(F)(F)C(F)(F)C(F)(F)C(F)(F)C(F)(F)C(F)(F)F | – | inactive
43 | CCO[Si](CCC(F)(F)C(F)(F)C(F)(F)C(F)(F)C(F)(F)C(F)(F)F)(OCC)OCC | – | inactive
44 | FC(F)(F)C(F)(F)CNCC(F)(F)C(F)(F)F | – | inactive
45 | C=CC(=O)OCC(F)(F)C(F)(F)C(F)(F)C(F)(F)COC(=O)C=C | 11.2 µM (active) and 15.5 µM (active) | –
46 | FC(F)(F)C(F)(F)C(F)(F)C(F)(F)C(F)(F)C(F)(F)CC1CO1 (centres undefined) | – | inactive
47 | OCCCC(F)(F)C(F)(F)C(F)(F)F | – | inactive
48 | O=C(Cl)C(F)(F)C(F)(F)C(F)(F)C(F)(F)C(F)(F)C(F)(F)C(F)(F)C(F)(F)F | 45.5 µM (active) | inactive
49 | O=C(O)C(F)(F)C(F)(F)C(F)(F)C(F)(F)C(F)(F)C(F)(F)C(F)(F)C(F)(F)Cl | 40.4 µM (active) and 45.9 µM (active) | –
50 | FC(F)(F)C(F)(F)C(F)(F)C(F)(F)C(F)(F)CCI | – | inactive

Row | Compound | AC50 | outcome
51 | O=C(O)C(F)(F)C(F)(F)C(F)(F)C(F)(F)C(F)(F)C(F)(F)C(F)(F)C(F)(F)C(F)(F)C(F)F | 13.3 µM (active) and 3.36 µM (active) | –
52 | O=P(O)(O)OCCC(F)(F)C(F)(F)C(F)(F)C(F)(F)C(F)(F)C(F)(F)F | – | inactive
53 | FC(F)(Br)C(F)(F)C(F)(F)C(F)(F)C(F)(F)C(F)(F)Br | – | inactive
54 | OCC(F)(F)C(F)(F)C(F)(F)F | – | inactive
55 | O=C(O)C(F)(F)C(F)(F)C(F)(F)C(F)(F)C(F)(F)C(F)(F)C(F)(F)C(F)(F)C(F)(F)C(F)(F)C(F)(F)C(F)(F)F | – | inactive
56 | O=S(=O)(OCC(F)F)C(F)(F)F | – | inactive
57 | FC(F)(F)C(F)(F)C(F)(F)CI | – | inactive
58 | FC(F)(I)C(F)(F)C(F)(F)C(F)(F)I | 38 µM (active) and 42.1 µM (active) and 42.5 µM (active) | –
59 | FC(F)(F)C(F)(F)C(F)(F)C(F)(F)C(F)(F)C(F)(F)C(F)(F)I | – | inactive
60 | OCCCC(F)(F)C(F)(F)C(F)(F)C(F)(F)C(F)(F)C(F)(F)C(F)(F)F | 38.4 µM (active) and 43.2 µM (active) | –
61 | COC(=O)CCC(F)(F)C(F)(F)C(F)(F)C(F)(F)F | – | inactive
62 | OCC(F)(F)C(F)(F)C(F)(F)C(F)F | – | inactive
63 | FC1CC(F)(F)C(F)(F)C1(F)F (centres undefined) | – | inactive
64 | O=C(O)C(F)(F)C(F)(F)C(F)(F)C(F)(F)F | – | inactive
65 | O=S(=O)(O)C(F)(F)C(F)(F)C(F)(F)C(F)(F)C(F)(F)C(F)(F)C(F)(F)F | – | inactive
66 | O=C(CC(=O)C(F)(F)C(F)(F)F)C(F)(F)F | – | inactive
